Screening data as filed in PubChem BioAssay.
Pf growth 48h – inhibits P. falciparum growth in the first generation, 48 h | P. falciparum luciferase growth in erythrocytes, 48 h | Potency, µM (highest dose often 28.7 µM), for the others: at the highest dose activity change, negative = inhibition, most hits filed as inhibitors | 5.9% of 310,000 active | AID 504832; note: potency is the fitted concentration of half-maximal effect; % is set by controls: 0 for no effect and ±100 for the full control effect
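Cell-based growth assay: transgenic P. falciparum expressing firefly luciferase, cultured in red cells within RPMI 1640 containing 0.5% w/v Albumax, 24 mM bicarbonate and gentamycin. A drop in luciferase activity indicates inhibition.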
LmPK inh – inhibitors of Leishmania mexicana pyruvate kinase | Potency, µM (highest dose often 57.5 µM), inactives show at the highest dose activity change, negative = inhibition, usual class: inhibitors | AID 1721 | purified LmPK, Kinase-Glo ATP luminescence, 1 h | 0.37% of 290,000 active; note: potency is the fitted concentration of half-maximal effect; % is set by controls: 0 for no effect and ±100 for the full control effect
Target sequence (Q27686 whole entry, looked up): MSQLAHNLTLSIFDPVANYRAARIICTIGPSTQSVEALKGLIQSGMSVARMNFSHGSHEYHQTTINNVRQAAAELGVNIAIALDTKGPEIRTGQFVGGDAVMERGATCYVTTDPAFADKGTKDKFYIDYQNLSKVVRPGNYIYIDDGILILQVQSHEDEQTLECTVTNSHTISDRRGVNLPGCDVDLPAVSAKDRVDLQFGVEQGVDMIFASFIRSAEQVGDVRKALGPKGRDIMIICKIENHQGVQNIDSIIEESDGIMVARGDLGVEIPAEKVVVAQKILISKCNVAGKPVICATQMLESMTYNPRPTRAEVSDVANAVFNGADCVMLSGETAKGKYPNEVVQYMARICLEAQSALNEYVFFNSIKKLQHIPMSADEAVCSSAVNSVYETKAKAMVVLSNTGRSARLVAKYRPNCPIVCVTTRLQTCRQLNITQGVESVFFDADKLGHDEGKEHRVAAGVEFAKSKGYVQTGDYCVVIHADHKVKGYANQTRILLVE
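ATP generated from ADP (0.1 mM) and PEP (0.5 mM) by 0.1 nM LmPK over 1 h at room temperature (pH 7.2 imidazole buffer) was detected by coupled luciferase luminescence. Values were normalized to uninhibited and no-enzyme wells.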
Pf growth 96h – P. falciparum growth inhibition at 96 hours | Potency, µM (top dose mostly 28.7 µM), inactives show at the highest dose activity change, negative = inhibition, usual class: inhibitors | AID 504834 | 6.9% of 320,000 active | P. falciparum luciferase reporter growth, 96 h; note: potency is the fitted concentration of half-maximal effect; % is set by controls: 0 for no effect and ±100 for the full control effect
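Two parasite generations (96 h, 37 C, 5% CO2) of compound exposure in infected erythrocytes (0.05% parasitemia, 2% hematocrit). Luciferase-reporter P. falciparum; decreased luminescence indicates inhibited growth, aimed at apicoplast-acting delayed death.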
CHX counter – counter-screen hit for Shiga toxin inhibitors, cycloheximide; cell reporter, cycloheximide protein synthesis inhibition counterscreen; max response, %; 12% of 300,000 active; in the data active = max response mostly above about 13%, no sharp cut-off; inactive = mostly below about 14%; note: read at 38.3 µM for the half of the compounds with a filed dose; 0% is about no effect
Shiga inhibitor – Shiga toxin inhibition. inhibition, % at 38.7 µM. Vero cells, Shiga toxin protein synthesis inhibition reporter. AID 2315. 9.2% of 290,000 active; in the data active = inhibition mostly above about 28%, no sharp cut-off; inactive = mostly below about 43%; note: 0% is about no effect
* hit, by the source's call; u = inconclusive; x = no result shown; + = active, no number; ! = not confirmed by another sample; [ ] = dose if it differs, or a comment. Rows were chosen to be rich in hits. Some 22% of all compounds tested hit in one or more screens of this group. Unless noted, calls come from the whole dose curve; as a rule, active = well fitted inhibition curve with a large enough effect; inconclusive = small, poorly fitted or top-dose-only effect, or another doubt; inactive = no such curve, though single readings can be large or run the other way.

SMILES	Pf growth 48h	LmPK inh	Pf growth 96h	CHX counter	Shiga inhibitor
CC(O)CN(C)C (stereo not given)	-10%	x	-14%	x	x
CCN1/C(=C2\C(=O)N(C)C(=S)N2c2ccccc2)C=Cc2ccccc21	u	18µM*	u	-3	-7
COc1ccc(NC(=O)CN(C)S(=O)(=O)c2ccc3c(c2)c(=O)n(C)c(=O)n3C)cc1	0%	3%	13µM*	-4	26
O=C(CN1C(=O)NC2(CCCc3ccccc32)C1=O)NCc1cccs1 (stereo not given)	-1%	x	12%	x	x
Cc1ccc2nc(Cl)c(/C=N/n3c(C)nnc3C)cc2c1	24%	5%	4%	9	19
O=C(NCCCN1CCOCC1)c1ccc2c(c1)N(Cc1ccccc1)C(=O)c1ccccc1S2=O (stereo not given)	u	6%	7%	-3	-7
C/C(=C\COc1ccc2ccc(=O)oc2c1)CC[C@@H](O)C(C)(C)O	69%	x	39%	x	x
COc1ccc(-c2ccc(SCC(=O)Nc3cccc(C(C)=O)c3)nn2)cc1OC	u	1%[11.5 µM]	u	40*	97*
CS(=O)(=O)N(CCc1ccccc1)CC(=O)N1CCc2ccccc2C1	-2%	-1%	x	-4	-11
COc1cccc(NC(=O)CN(c2cccc(C(F)(F)F)c2)S(C)(=O)=O)c1	u	4%	18%	3	-26
CC(=O)c1c(C)[nH]c(C(=O)OC(C)C(=O)Nc2ccc(C)c(S(=O)(=O)N3CCOCC3)c2)c1C (stereo not given)	9.3µM*	x	5.2µM*	x	x
CCCCCOc1ccc(CSc2ncn[nH]2)cc1	144%	6%	u	39*	72*
Cc1nnc(N2C(=O)C(O)=C(C(=O)c3ccco3)C2c2ccc(C(C)(C)C)cc2)s1 (stereo not given)	26%	-1%	43%	12*	21
COC(=O)c1cnc(SCc2ccc(Cl)cc2)n1C	60%	-4%	43%	47*	65*
CC(C)(C)c1cc(C(=O)N/N=C/c2ccc(O)cc2)n(-c2ccccc2)n1	9.3µM*	0%	-8%	-2	-6
Cc1nn(-c2ccccc2)c(C)c1/C=N/NC(=O)CSc1nnc(SCc2cccc3ccccc23)s1	-26%	1%	10µM*	7	16
COc1ccc(-n2c(SC(C)C(=O)Nc3ncc(Cl)cc3Cl)nc3ccccc32)cc1 (stereo not given)	10µM*	-6%	u	2	-2
O=C(NC(CO)(CO)CO)c1coc(=O)c(Br)c1	u	0%	u	10	1
CCc1ccc(Nc2n[n+](-c3ccccc3)c(-c3ccc(OCc4ccccc4)cc3)s2)cc1	u	-3%	2.9µM*	19*	14
O=C(Nc1ccccc1Cl)c1cc[n+]([O-])cc1	21%	-6%	7%	-5	-8
CN(Cc1nc(-c2cnccn2)no1)Cc1cccc2ccccc12	u	-3%	4%	1	-12
Oc1c(N=NC(=S)Nc2ccccc2F)c2ccccc2n1Cc1ccc(F)cc1	2.1µM*	-1%	u	7	-3
COc1ccc(Cl)cc1C(=O)Nc1cccc(-c2ccc3nncn3n2)c1	16%	0%	-21%	11	2
CC[C@H](C)[C@H](NC(=O)CNC(=O)[C@H](CCCNC(=N)N)NC(=O)[C@H](CO)NC(=O)[C@H](C)NC(=O)[C@H](Cc1ccc(O)cc1)NC(=O)[C@H](Cc1c[nH]c2ccccc12)NC(=O)[C@H](C)NC(=O)[C@@H]1CCCN1C(=O)[C@H](CC(N)=O)NC(=O)[C@@H](NC(=O)[C@H](CC(=O)O)NC(=O)[C@@H]1CCCN1C(=O)[C@@H](NC(=O)[C@H](CCCNC(=N)N)NC(=O)[C@@H](NC(=O)[C@H](CCC(=O)O)NC(=O)[C@H](CCSC)NC(=O)[C@H](CO)NC(=O)[C@H](Cc1cnc[nH]1)NC(=O)[C@H](CCCNC(=N)N)NC(=O)[C@H](Cc1cnc[nH]1)NC(=O)[C@@H](NC(=O)[C@H](CCCNC(=N)N)NC(=O)[C@@H](N)CO)[C@@H](C)O)[C@@H](C)CC)[C@@H](C)O)[C@@H](C)CC)C(=O)N[C@@H](CCCNC(=N)N)C(=O)N1CCC[C@H]1C(=O)N[C@H](C(=O)NCC(=O)N[C@@H](CCCNC(=N)N)C(=O)N[C@@H](Cc1ccccc1)C(N)=O)C(C)C	x	x	x	-9	-2
CC1CCN(c2nc3ccc(C(=O)N4CCN(Cc5ccc6c(c5)OCO6)CC4)cc3s2)CC1	x	7%	4.1µM*	136*	+
SMILES	Pf growth 48h	LmPK inh	Pf growth 96h	CHX counter	Shiga inhibitor
Cc1cc(N/N=C/c2cccc(Cl)c2)nc(NCc2ccccc2)n1	0.83µM*	0%	u	23*	31
CN(C)C(CNC(=O)c1cccc(C(F)(F)F)c1)c1ccco1 (stereo not given)	-1%	-1%	49%	7	-6
COC(=O)[C@@H]1[C@@H]2C[C@H]3c4[nH]c5ccccc5c4CCN3C[C@@H]2CC[C@@H]1O	-17%	x	-22%	x	x
Cc1ccc(OCCn2c(SCCO)nc3c(N)ncnc32)cc1	6%	0%	47%	8	-22
COc1ccc(CC(=O)NNC(=O)CSc2nnc(Cc3ccc(OC)cc3)n2-c2ccccc2)cc1	2%	-1%	5%	-2	13
Cc1nc(N2CCN(c3ccccn3)CC2)c2c(C)c(C(=O)N3CCN(c4cccc(Cl)c4)CC3)sc2n1	u	2%	1%	8	-11
COc1ccc([N+](=O)[O-])cc1NC(=O)Nc1cccc(Cl)c1	9.3µM*	0%	87%	-1	16
